Compounds without any hit were thinned out: in the full panel of roughly 79,000, 15% have a hit. Activity calls are given as the source filed them. Rule as the data show it: active = growth inhibition above about 70%; inactive = the rest.
What was measured:
[1] = NCI Yeast Anticancer Drug Screen. Data for the rad52 strain (AID 147);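 also: 0% = growth of vehicle-treated control cultures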; settings: S. cerevisiae rad52 mutant growth inhibition, stronger effect = higher value
Method in brief: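 Here a repair-compromised yeast strain receives each compound; its growth is then quantified and normalised to vehicle-only controls.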

[2] = NCI Yeast Anticancer Drug Screen. Data for the wt1 strain (AID 149);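 also: 0% = growth of vehicle-treated wt1 cultures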; settings: S. cerevisiae wt1 strain (SPY 50644) growth inhibition, stronger effect = higher value
Method in brief: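 Measured: growth of wt1 yeast under compound versus vehicle treatment, reported as inhibition.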

[3] = NCI Yeast Anticancer Drug Screen. Data for the rad50EPP+ strain (AID 151);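 also: 0% = growth of vehicle-treated control cultures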; settings: S. cerevisiae rad50 mutant strain, stronger effect = higher value
Method in brief: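 Read-out is yeast growth inhibition relative to vehicle; cells used were the rad50EPP+ strain.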

[4] = NCI Yeast Anticancer Drug Screen. Data for the mgt1 strain (AID 153); settings: S. cerevisiae mgt1 mutant growth inhibition, stronger effect = higher value
Method in brief: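 Measured: inhibition of mgt1 yeast growth by compound, normalized to vehicle-treated cultures.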

[5] = NCI Yeast Anticancer Drug Screen. Data for the rad50 strain (AID 155);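 also: 0% = growth of vehicle-only cultures of the same strain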; settings: S. cerevisiae rad50 strain growth inhibition, stronger effect = higher value
Method in brief: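 Growth of the mutant yeast was measured after compound exposure and referenced to vehicle-treated cultures.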

[6] = NCI Yeast Anticancer Drug Screen. Data for the mec2-1 strain (AID 157); settings: S. cerevisiae mec2-1 strain, stronger effect = higher value
Method in brief: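 Using mec2-1 yeast: add compound, measure growth, express inhibition versus vehicle-treated cultures.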

[7] = NCI Yeast Anticancer Drug Screen. Data for the rad14 strain (AID 159);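 also: 0% = growth of vehicle-treated control cultures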; settings: S. cerevisiae rad14 strain growth inhibition, stronger effect = higher value
Method in brief: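 Here, inhibition of yeast growth was measured after compound exposure, using a strain with a genetic defect in DNA damage repair and vehicle-treated cultures as the reference.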

[8] = NCI Yeast Anticancer Drug Screen. Data for the sgs1 mgt1 strain (AID 161);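 also: 0% = growth of cultures given vehicle only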; settings: S. cerevisiae sgs1 mgt1 strain, stronger effect = higher value
Method in brief: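 This yeast growth screen uses a strain with defined DNA-repair lesions; compound-treated growth is compared with vehicle-treated growth.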

[9] = NCI Yeast Anticancer Drug Screen. Data for the CLN2oe strain (AID 163);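 also: 0% = growth of vehicle-only control cultures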; settings: S. cerevisiae CLN2oe strain, stronger effect = higher value
Method in brief: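 Whole-cell yeast growth assay. A strain engineered for altered cell-cycle control received compound, and inhibition relative to vehicle-treated cultures was recorded.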

[10] = NCI Yeast Anticancer Drug Screen. Data for the cln2 rad14 strain (AID 165);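 also: 0% = growth equal to vehicle treated cultures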; settings: S. cerevisiae cln2 rad14 strain, stronger effect = higher value
Method in brief: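 Yeast strain cln2 rad14, bearing defects in cell cycle control and DNA repair, serves as the test system; values reflect growth inhibition compared with vehicle.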

[11] = NCI Yeast Anticancer Drug Screen. Data for the bub3 strain (AID 167); settings: S. cerevisiae bub3 mutant strain, stronger effect = higher value
Method in brief: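 Whole-cell yeast assay. The mutant strain was incubated with compounds, and growth inhibition was determined by comparison with vehicle-treated cells.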

[12] = NCI Yeast Anticancer Drug Screen. Data for the wt2 strain (AID 169);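 also: 0% = growth of vehicle-treated yeast cultures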; settings: S. cerevisiae wt2 strain growth inhibition, stronger effect = higher value
Method in brief: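 Treated yeast vs. vehicle-treated yeast: growth inhibition determined.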

[13] = NCI Yeast Anticancer Drug Screen. Data for the mlh1 strain (AID 171);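 also: 0% = growth of vehicle-treated control cultures of the same strain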; settings: S. cerevisiae mlh1 strain growth inhibition, stronger effect = higher value
Method in brief: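 A yeast strain with a defined genetic lesion serves as the test organism. Cultures receive compound or vehicle, and growth is measured.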

[14] = NCI Yeast Anticancer Drug Screen. Data for the sgs1 strain (AID 173);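 also: 0% = growth of vehicle-only control cultures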; settings: S. cerevisiae sgs1 mutant, stronger effect = higher value
Method in brief: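 A genetically defined yeast mutant is incubated with the test compound, and its growth is compared to that of the same strain given vehicle.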

[15] = NCI Yeast Anticancer Drug Screen. Data for the mlh1 rad18 strain (AID 175); settings: S. cerevisiae mlh1 rad18 strain growth inhibition, stronger effect = higher value
Method in brief: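 Steps: expose repair-defective yeast to compound; measure growth; express inhibition against vehicle-treated controls.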

[16] = NCI Yeast Anticancer Drug Screen. Data for the rad18 strain (AID 177); settings: S. cerevisiae rad18 mutant growth inhibition, stronger effect = higher value
Method in brief: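 Measured value is growth inhibition of a yeast strain bearing a DNA repair alteration, referenced to vehicle-treated cells.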

[17] = at 5.0 µM (retest, dose inferred, filed as 0.5)
[18] = at 50.0 µM (retest, dose inferred, filed as 5.0)

Measured: growth inhibition

O=C(Nc1ccc(Cl)cc1)c1cc2cc(N=Nc3ccccc3Cl)ccc2oc1=O
active: [1]; at 33.0 µM 89% | [1]; at 100.0 µM 92% | [2]; at 33.0 µM 72% | [2]; at 100.0 µM 93% | [3]; at 3.7 µM 75% | [3]; at 11.0 µM 89% | [3]; at 33.0 µM 90% | [3]; at 100.0 µM 86% | [4]; at 33.0 µM 92% | [4]; at 100.0 µM 95% | [5]; at 33.0 µM 84% | [5]; at 50.0 µM 88.8% | [5]; at 100.0 µM 90% | [6]; at 33.0 µM 94% | [6]; at 50.0 µM 88.5% | [6]; at 100.0 µM 95% | [7]; at 33.0 µM 95% | [7]; at 100.0 µM 94% | [8]; at 50.0 µM 84.8% | [9]; at 33.0 µM 89% | [9]; at 100.0 µM 92% | [10]; at 50.0 µM 82.8% | [11]; at 33.0 µM 93% | [11]; at 50.0 µM 86.2% | [11]; at 100.0 µM 93% | [12]; at 33.0 µM 91% | [12]; at 100.0 µM 94% | [13]; at 33.0 µM 95% | [13]; at 100.0 µM 95% | [14]; at 11.0 µM 70% | [14]; at 33.0 µM 93% | [14]; at 100.0 µM 92% | [15]; at 50.0 µM 85.4% | [16]; at 33.0 µM 92% | [16]; at 100.0 µM 91%
inactive: [1]; at 1.2 µM 8% | [1]; at 3.7 µM 25% | [1]; at 11.0 µM 58% | [2]; at 1.2 µM 3% | [2]; at 3.7 µM 8% | [2]; at 11.0 µM 26% | [3]; at 1.2 µM 39% | [4]; at 1.2 µM 3% | [4]; at 3.7 µM 11% | [4]; at 11.0 µM 48% | [5]; at 1.2 µM 4% | [5]; at 3.7 µM 13% | [5]; [17] 54% | [5]; at 11.0 µM 38% | [5]; [18] 54% | [6]; at 1.2 µM 3% | [6]; at 3.7 µM 10% | [6]; [17] 7% | [6]; at 11.0 µM 40% | [6]; [18] 7% | [7]; at 1.2 µM 4% | [7]; at 3.7 µM 5% | [7]; at 11.0 µM 62% | [8]; [17] 25% | [8]; [18] 25% | [9]; at 1.2 µM 3% | [9]; at 3.7 µM 13% | [9]; at 11.0 µM 40% | [10]; [17] 12% | [10]; [18] 12% | [11]; at 1.2 µM -14% | [11]; at 3.7 µM -19% | [11]; [17] 13% | [11]; at 11.0 µM 26% | [11]; [18] 13% | [12]; at 1.2 µM 5% | [12]; at 3.7 µM 15% | [12]; at 11.0 µM 57% | [13]; at 1.2 µM 1% | [13]; at 3.7 µM 7% | [13]; at 11.0 µM 38% | [14]; at 1.2 µM 11% | [14]; at 3.7 µM 24% | [15]; [17] 23% | [15]; [18] 23% | [16]; at 1.2 µM 4% | [16]; at 3.7 µM 24% | [16]; at 11.0 µM 68%

— PubChem BioAssay (NCI)
